In all, about 310,000 compounds went through this assay and about 2,600 (0.84%) were called active.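 How the source made its calls: active means B-score over 3 SD under the library average, and starting fluorescence ratio not unusually high; inactive means the rest.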 The entries come from a sample that favours actives as a whole. Some compounds were tested as several samples or in several runs, with calls that do not always agree.
Each molecule was assayed against High affinity choline transporter 1 (Homo sapiens) (UniProt Q9GZV3) (assay: inhibits the human high affinity choline transporter (AID 488975;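 on B-score: choline stimulus applied at its EC90 after an EC20 pre-addition; B-score computed on integrated fluorescence ratio after choline addition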)). Conditions: CHT-expressing cells, membrane potential dye, choline response, at 10 µM; stronger effect = lower value.
High affinity choline transporter 1 (Homo sapiens), sequence (Q9GZV3 whole entry, looked up): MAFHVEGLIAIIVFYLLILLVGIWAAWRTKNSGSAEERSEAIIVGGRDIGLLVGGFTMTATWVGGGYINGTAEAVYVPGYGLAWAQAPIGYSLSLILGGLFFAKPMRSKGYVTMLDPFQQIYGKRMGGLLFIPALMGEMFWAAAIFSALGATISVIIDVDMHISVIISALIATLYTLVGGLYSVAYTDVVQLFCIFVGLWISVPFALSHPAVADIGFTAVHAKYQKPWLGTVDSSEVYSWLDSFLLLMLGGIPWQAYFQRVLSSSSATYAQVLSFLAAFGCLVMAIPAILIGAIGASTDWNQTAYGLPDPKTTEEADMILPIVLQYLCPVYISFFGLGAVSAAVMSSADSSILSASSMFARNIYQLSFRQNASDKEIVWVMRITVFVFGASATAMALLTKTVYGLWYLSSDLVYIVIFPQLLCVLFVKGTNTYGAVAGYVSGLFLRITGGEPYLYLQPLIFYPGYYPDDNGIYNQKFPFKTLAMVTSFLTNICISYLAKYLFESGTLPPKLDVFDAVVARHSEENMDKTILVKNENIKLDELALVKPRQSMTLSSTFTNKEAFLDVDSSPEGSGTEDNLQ
With `CCN(CC)c1ccc(S(=O)(=O)N2CCCCC2)cc1NC(=O)C1=COCCO1` the B-score was “inactive”. `O=C(C1CCN(S(=O)(=O)c2ccc(Br)s2)CC1)N1CCN(c2ccccc2)CC1` was tested, and the B-score was -8.2 (active). With `Cc1ccc(CS(=O)(=O)c2ncc(Cl)c(C(=O)Nc3nnc(C)s3)n2)cc1` the B-score was -9.37 (active). In the case of `COc1cc(/C=N/NC(=O)c2cc(-c3ccccc3C)nc3ccccc23)cc(OC)c1O`, the B-score is reported as “inactive”. In the case of `CCCCC(=O)NNC(=S)NC(=O)C(c1ccccc1)c1ccccc1`, the B-score is reported as -10.8 (active). In the case of `O=C(NCC(c1cccs1)N1CCOCC1)c1cc(Cl)ccc1[N+](=O)[O-]` (centres undefined), the B-score is reported as “inactive”. For `CC(C)CN(C(=O)COC(=O)c1ccc(Cl)c(N)c1)c1c(N)n(Cc2ccccc2)c(=O)[nH]c1=O`, the B-score was “inactive”. In the case of `COc1ccc(Cc2nnc(SCC(=O)Nc3ccc(C)c(Cl)c3)[nH]c2=O)cc1`, the B-score is reported as “inactive”. In the case of `COCc1c(C(=O)N/N=C\c2cccnc2)nnn1-c1nonc1N`, the B-score is reported as “inactive”. `CC1(C)SC2C(NC(=O)COc3ccccc3)C(=O)N2C1C(=O)O` (centres undefined) was tested, and the B-score was -6.15 (active) and the outcome was “inactive”. `Cc1ccc(C)c(OCCC(=O)OCC(=O)NC(=O)NCc2ccccc2)c1` was tested, and the B-score was “inactive”. In the case of `CC1CCN(CCCNC(=O)CN2C(=O)CSc3ccc(S(=O)(=O)N4CCCCC4)cc32)CC1`, the B-score is reported as -5.37 (active). With `Cn1nnc(NC(=O)CSc2ncn[nH]2)n1` the B-score was “inactive”. For `Cc1ccc(-c2csc(NC(=O)C3=COCCO3)n2)cc1C`, the B-score was “inactive”. In the case of `O=C(Nc1ccc2ccccc2c1)/C(=C/c1cccc(Br)c1)NC(=O)c1ccco1`, the B-score is reported as “inactive”. For `CC(C)(C)c1ccc(C(=O)CSc2ncn[nH]2)cc1`, the B-score was -5 (active). In the case of `O=C(CCCCO)c1ccc(O)c(Cl)c1`, the B-score is reported as “inactive”. With `CN(c1cccc(NC(=O)c2ccc(CN3CCc4ccccc4C3)cc2)c1)S(C)(=O)=O` the B-score was “inactive”. In the case of `OCC[C@H]1C[C@@H](O)[C@H](O)[C@@]2(OCCc3ccccc32)O1`, the B-score is reported as “inactive”. For `CCOc1ccc(NS(=O)(=O)c2ccc(C(=O)NC3CCN(Cc4ccccc4)CC3)cc2)cc1`, the B-score was “inactive”. With `CCCCCn1c(=O)[nH]c2cc(C(=O)NCCCN3CCCCC3C)ccc2c1=O` (centres undefined) the B-score was -6.4 (active). In the case of `COCCOC1CCN(C(=O)c2ccc(OC)c(OC3CCN(C(C)C)CC3)c2)CC1`, the B-score is reported as “inactive”. `Cc1[nH]c2ccccc2c1C(=O)CN1CC(C)CC(C)C1` (centres undefined) was tested, and the B-score was “inactive”. With `CNC(=O)c1ccc2nc(NC(C)=O)sc2c1` the B-score was “inactive”. With `COC(=O)c1ccc(SCc2ccccc2)nc1` the B-score was “inactive”. In the case of `Cc1ccc(S(=O)(=O)N2CCCCC2)cc1C(=O)N(C)CC(=O)Nc1cccc(F)c1`, the B-score is reported as “inactive”. In the case of `CC1(C)S[C@@H]2[C@H](N=CN3CCCCCC3)C(=O)N2[C@H]1C(=O)O`, the B-score is reported as “inactive”. With `CCOC(=O)c1c(C)oc2cc(Sc3ccccc3)c(O)c(O)c12` the B-score was “inactive”. With `COc1ccc2c(c1)SC(C)CC2=O` (centres undefined) the B-score was “inactive”. `COc1ccc(NC(=O)CN(C)C(=O)c2cccc(S(=O)(=O)N3CCN(c4ccccc4)CC3)c2)cc1` was tested, and the B-score was “inactive”. For `CCCCN(C1CCS(=O)(=O)C1)S(=O)(=O)c1ccc(C(C)C)cc1` (centres undefined), the B-score was “inactive”. With `Cc1oc2cc([N+](=O)[O-])c(O)c([N+](=O)[O-])c2c1C(=O)c1ccc(Br)cc1` the B-score was -6.57 (active). In the case of `Cc1ccc(NC(=O)C2CC(=O)N(c3ccc4c(c3)OCCO4)C2)cc1S(=O)(=O)N1CCCCCC1` (centres undefined), the B-score is reported as “inactive”. `Cc1cccc(NC(=O)c2cccc(S(=O)(=O)N3CCCC3)c2)n1` was tested, and the B-score was “inactive”. With `Cc1cc(OC(C)C(=O)Nc2ccc(S(=O)(=O)Nc3onc(C)c3C)cc2)cc(C)c1Cl` (centres undefined) the B-score was -4.96 (active). With `O=C(Nc1ncccc1O)c1ccc(S(=O)(=O)N2CCCC2)cc1` the B-score was “inactive”. In the case of `O=C(Cc1c[nH]c2ccccc12)OCCOC(=O)Cc1c[nH]c2ccccc12`, the B-score is reported as “inactive”. For `C/C(=N\N=C(N)N)c1ccc(Cl)cc1`, the B-score was -9.9 (active). With `S=C(Nc1cccc(Cl)c1)Nc1ccc2cn[nH]c2c1` the B-score was “inactive”. For `Cc1nc2ccccc2c(=O)n1-c1ccc(NS(=O)(=O)c2ccc(F)cc2F)cc1`, the B-score was “inactive”. In the case of `O=C(NC1CCCCC1)c1ccc(-c2ccc(Cl)cc2)o1`, the B-score is reported as “inactive”. With `COc1ccc2c(c1)[C@H]1[C@H](CO2)[C@H](c2ccccc2)[C@]2(C)C(=O)Nc3cc(F)c(F)cc3C(=O)N12` the B-score was “inactive”. For `CCOCCCN(C)C1CCN(C(=O)c2oc3ccccc3c2NC(=O)Cc2cccc([N+](=O)[O-])c2)CC1`, the B-score was “inactive”. In the case of `Cc1cccc(-c2nc3ccc(C(=O)NCCN4CCN(C)CC4)cc3nc2-c2cccc(C)c2)c1`, the B-score is reported as -5.67 (active). With `COc1ccccc1C(=O)NNC(=O)CCN1C(=O)/C(=C\c2ccccc2)SC1=S` the B-score was “inactive”. `O=C1/C(=C/c2ccc(F)cc2)SC(=S)N1CCCC(=O)N1CCCCC1CCO` (centres undefined) was tested, and the B-score was “inactive”. For `CCN1C(=O)[C@@H]2[C@@H](c3ccc(-c4ccccc4)cc3)N3CCCC[C@@]3(C(=O)OC)[C@@H]2C1=O`, the B-score was “inactive”. `CCCn1c(=S)[nH]c2ccc(C(F)(F)F)cc21` was tested, and the B-score was “inactive”.

Source: PubChem BioAssay AID488975 (Johns Hopkins Ion Channel Center, 2010)
